# Hits are enriched below; roughly 2.2% of the tested compounds scored in any of these assays.
# FUS suppressor – qHTS for Suppressors of FUS Proteinopathy: Primary screen using FUS-linked yeast assay; S. cerevisiae FUS-expressing, growth rescue, OD600, 24 h; Potency, µM (series often up to 76.6 µM), actives largely listed as activators; actives 0.24% (n = 390,000); AID 1347120, 2019;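 further: plate controls were DMSO vehicle for no effect and reference control for full effect; nearly all actives have a fitted effect of over 55% in size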
#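 FUS-expressing yeast, raffinose-pregrown, induced in 2% galactose minimal medium at OD 0.005; compounds in a dilution series, 24hr at 30C. Growth restoration read as absorbance at 600 nm. CP55940 positive control, DMSO negative.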
# aSyn yeast inh – qHTS of alpha-syn Inhibitors. Yeast expressing alpha-synuclein, growth rescue, BacTiter-Glo, 24 h. Potency, µM (titrated, usually from 46.1 µM), without a hit: top-dose growth rescue (activation), actives largely listed as activators. actives 0.14% (n = 370,000). AID 652106, 2013; further: % of control where 0% means no effect; nearly all actives have a fitted effect of over 65% in size
#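 Readout is rescue of growth in alpha-synuclein-expressing yeast, so inhibitors of toxicity appear as activators. Growth after 24 hr at 30 deg C in galactose medium is quantified by luminescence.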
# Abeta rescue – qHTS for compounds that reverse cellular toxicity of Amyloid beta (A-beta) peptide in yeast: Primary Screen. actives 0.063% (n = 410,000). Potency, µM (doses to about 46.1 µM), usual class: activators. yeast expressing A-beta42, growth rescue, OD600, 48 h; response scale: 0% DMSO, 100% iron-clioquinol control; further: nearly all actives have a fitted effect of over 55% in size
#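 Yeast growth medium received pinned compounds, then yeast cells expressing toxic A-beta were added; plates incubated at 30 C for 48 hr. Growth read as absorbance at 600 nm, normalized to DMSO and equimolar FeCl3 plus clioquinol controls.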
# TDP-43 yeast inh – qHTS of TDP-43 Inhibitors; actives 1.8% (n = 410,000); TDP-43 expressing yeast growth rescue, BacTiter-Glo, 24 h; Potency, µM (series often up to 46.1 µM), for inactives: top-dose growth rescue (activation), usual class: activators; AID 652104, 2013; further: % of control where 0% means no effect; nearly all actives have a fitted effect of over 50% in size
#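 Yeast cells expressing TDP-43 under galactose induction are exposed to compounds for 24 hr at 30 deg C. BacTiter-Glo luminescence measures growth, so protective compounds score as activators.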
# Mito fusion act – qHTS Assay for Small Molecule Inhibitors of Mitochondrial Division or Activators of Mitochondrial Fusion; S. cerevisiae fusion-defective mutant growth rescue, CellTiterGlo 48 h; AID 485298, 2010; actives 0.23% (n = 320,000); Potency, µM (doses to about 46.1 µM), inactives show at the top dose growth rescue (activation), actives largely listed as activators; further: % of control where 0% means no effect; nearly all actives have a fitted effect of over 45% in size
#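 Read-out: ATP-based luminescence (CellTiterGlo, 10 min ambient) reporting growth of fusion-defective ts yeast after 48 hours at 37C on glycerol/ethanol YPEG medium in the presence of compound.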
# * = called active by the depositor; i = inactive; u = inconclusive; x = no result given; [ ] = another dose, or the depositor's remark. The call rests on the fitted dose curve; in most records, active means well fitted curve in the direction sought with a large enough effect; inconclusive means small, poorly fitted or top-dose-only effect, or another doubt; inactive means no such curve, though single readings can be large; an effect the other way counts as inactive or inconclusive. Potency means the concentration at half of the fitted maximal effect.
SMILES,FUS suppressor,aSyn yeast inh,Abeta rescue,TDP-43 yeast inh,Mito fusion act
c1ccc2c(-c3csc(-c4ccncc4)n3)c[nH]c2c1,i,15.0%,i,3.98µM*,-39.4%
N#CC1(NC(=O)COC(=O)Cc2c[nH]c3ccccc23)CCCCC1,i,u,i,-12.4%,x
CC(C)C[C@@H]1Cc2[nH][nH]c(=O)c2[C@H](c2ccc(Cl)cc2)O1,i,21.5%,i,u,x
COc1ccc(NC(=O)CSc2nc3nc(C)c(Cc4ccccc4Cl)c(C)n3n2)cc1OC,u,x,i,9.1%,x
O=C(Nc1cccc([N+](=O)[O-])c1)N1CCCc2ccccc21,i,-5.3%,i,11.2µM*,-0.1%
CCOc1ccc(CCNC(=O)c2nn(-c3ccc(OC)cc3)c(=O)c3c2c2ccccc2n3C)cc1OCC,i,x,i,17.8%,x
COc1ccc(CCNC(=O)c2cc(-c3ccc(C)cc3)nc3n[nH]c(-c4ccc(F)cc4)c23)cc1OC,i,x,i,-20.4%,x
COC(=O)[C@]12C[C@H](CC(=O)NCc3cccc4ccccc34)C(=O)N(Cc3ccc(Cl)cc3Cl)C1=C[C@H](C(C)(C)C)O[C@@H]2C,i,x,x,x,x
Cc1cc(Cl)ccc1Nc1ncnc2onc(C)c12,i,x,i,36.1%,x
COc1cccc(S(=O)(=O)N(C)C[C@@H]2OCc3cnnn3CCCC(=O)N([C@@H](C)CO)C[C@@H]2C)c1,i,3.0%,i,9.9%,x
COc1ccc(C(=O)/C=C/c2ccc3c(c2)OCCO3)cc1,i,0.1%,i,20µM*,-10.1%
N/C(=N\OC(=O)CC1CCCCC1)c1ccccn1,i,3.7%,i,15.8µM*,-2.4%
COC(=O)[C@@]12CCCCC3=C1N(CCC3)C(=O)[C@H]2CC(=O)NCc1ccccc1,i,x,x,x,x
CC[C@]12c3[nH]c4cc(-c5ccco5)ccc4c3CCN1C(=O)[C@@H](CC(=O)NCc1ccc(OC)c(OC)c1)C[C@@H]2C(=O)N1CCN(C(=O)c2ccco2)CC1,35.5µM*,4.1%,i,18.6%,x
COc1ccc(-c2cc(NC=O)c3ncc(-c4cccc(C(F)(F)F)c4)n3c2)c(OC)c1,u,-6.1%,i,15.8µM*,x
CCOC(=O)C(=O)N1CCN(c2nc(-c3ccc(Cl)cc3)cs2)CC1,i,-4.1%,i,u,10.2%
COC(C(=O)Nc1ccnn1C1CCN(Cc2nccs2)CC1)c1ccccc1 (configuration not stated),x,-1.9%,i,0.0%,-0.7%
Cc1cccc(C)c1NC(=S)N(Cc1ccccc1)Cc1cccs1,i,23.3%,i,35.5µM*,6.5%
Cc1ccc(-c2nc(C)sc2CC(=O)OCC(=O)Nc2ccc(F)c(Cl)c2)cc1,i,-6.2%,u,25.1µM*,x
Cc1ccc(C(=O)NC(=S)N2CCCCCC2)cc1,i,-5.5%,i,0.0%,-8.8%
COC(=O)[C@]12C[C@H](CC(=O)NCCC(C)C)C(=O)N(Cc3cccc4ccccc34)C1=C[C@H](C(C)(C)C)O[C@@H]2C,22.4µM*,x,x,x,x
COc1ccc(OC)c(CNS(=O)(=O)c2cc(-c3onc(C)c3C)ccc2C)c1,i,x,i,22.8%,x
O=C(Nc1nnc(-c2ccc3c(c2)CCCC3)o1)c1ccc(Cl)cc1Cl,i,u,u,3.98µM*,u
N#CCC(=O)N/N=C/c1ccc(Sc2nc3ccccc3s2)o1,3.55µM*,0.2%,i,u,1.9%
O=C(Nc1cc(Sc2ccccn2)cc([N+](=O)[O-])c1)c1cccc(F)c1,x,3.2%,i,22.4µM*,17.8µM*
SMILES,FUS suppressor,aSyn yeast inh,Abeta rescue,TDP-43 yeast inh,Mito fusion act
Nc1ccc(N2CCN(c3ccc(Cl)c(Cl)c3)CC2)cc1,x,12.4%,i,8.91µM*,12.6µM*
N#C/C(=C\c1ccc[nH]1)Sc1nc2ccccc2s1,i,3.0%,i,22.4µM*,u
O=c1c2sc(-c3ccccc3)cc2nc2n1CCC2,i,u,i,12.6µM*,21.9%
COc1cc(C=C(C#N)c2ccc([N+](=O)[O-])cc2)ccc1O,i,-14.8%,i,3.98µM*,x
CCOC(=O)c1c(C)[nH]c(C)c1S(=O)(=O)N(C)CC(=O)N1CCN(c2cccc(C)c2C)CC1,u,x,i,28.3%,x
CN(C)S(=O)(=O)N1CCC(Oc2ccc(C(=O)N3CCCCCCC3)cc2)CC1,i,3.1%,i,4.4%,-1.5%
COc1ccc(OCC(=O)Nc2ccccc2N2CCCCC2)cc1,i,16.2%,i,11.2µM*,-7.7%
N/C(=N\OC(=O)Cc1cccs1)c1cccc([N+](=O)[O-])c1,i,27.5%,i,11.2µM*,1.1%
O=C(Nc1cccc(F)c1)c1cccnc1NCCc1ccccc1,i,-1.0%,i,33.2%,u
O=C(CSc1nnc(-c2ccncc2)n1-c1ccc(Br)cc1)c1ccccc1,i,x,x,x,x
Nc1cc2c(cc1C(=O)c1ccccc1F)OCCO2,i,3.1%,i,17.8µM*,-1.0%
COc1ccc(Oc2nc3c(c(=O)n(Cc4ccccc4Cl)c(=O)n3C)n2C)cc1,i,x,i,0.0%,x
O=C(NC1CC(=O)N(c2ccc(F)cc2)C1)c1ccc(S(=O)(=O)N2CCOCC2)cc1 (configuration not stated),i,x,i,7.3%,x
CC1=CCC2C(=O)N(c3cccc(C(=O)Nc4ccccc4Cl)c3)C(=O)C2C1 (configuration not stated),x,-0.3%,i,1.7%,5.0%
S=c1[nH]nc(-c2ccc(Cl)cc2)n1/N=C/C=C/c1ccco1,u,14.7%,5.01µM*,-20.6%[1.82 µM],1.8%
S=C(NCCCCc1ccccc1)NCc1ccccc1,i,-0.1%,15.8µM*,14.5%,-5.9%
CCOc1ccccc1NC(=S)NC(=O)C1CCCCC1,i,-25.8%,7.08µM*,20.2%,0.0%
CCN(CC(=O)NC1CCS(=O)(=O)C1)c1ccc([N+](=O)[O-])cc1C#N (configuration not stated),i,-2.8%,i,21.9%,1.4%
Cc1ccc(SCC(=O)O/N=C(\N)c2cccnc2)cc1,i,0.6%,i,10µM*,1.4%
O=C(CCn1c(=O)oc2ccccc21)N(Cc1ccccc1)c1ccccc1,i,-0.5%,i,22.4µM*,19.0%
CC1(OC(=O)c2cccs2)C(=O)C=C2C=C(C3CC3)OC=C2C1=O (configuration not stated),i,-6.3%,i,20µM*,x

# Screens as filed in PubChem BioAssay.
